# Screen size: about 63,000 compounds; about 1,100 (1.7%) were called active. Only a selection was taken, and actives are over-represented in it overall. Results with a measured potency or affinity are listed apart. A number with no mark means an inactive call. Rule as the data show it: active = cytotoxicity above about 50%; inactive = the rest.
# Experiment: HPDE-C7 pancreatic duct cell viability loss – fluorescence, HTS (AID 430);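 also: cells exposed to compound for 48 hours before viability readout; 0% = vehicle and 100% = reference cytotoxic drug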
# Settings: HPDE-C7 pancreatic duct cells viability, at 10 µM, active compounds read high
row,SMILES,cytotoxicity
1,CCN1CCN(c2ncc(C(=O)N3CCCc4ccccc43)c3ccccc23)CC1,-18.1%
2,Cn1c(=O)c2c(SCC(=O)N3CCC(Cc4ccccc4)CC3)nc(C3CC3)nc2n(C)c1=O,-3.8%
3,COc1ccc(Cl)cc1S(=O)(=O)N1CCN(C)CC1,-4.6%
4,COc1cc(C(=O)N2CCN(c3cc(Cl)ccc3Cl)CC2)cc(OC)c1OC,64.3% (active)
5,CCOc1ccccc1CN(Cc1ccco1)S(=O)(=O)c1ccc(-n2cnnn2)c(OC)c1,56.5% (active)
6,C=CCNC(=O)C1CC(c2cccc(OC)c2)=NO1 (centres undefined),-8.4%
7,CCOc1ccccc1NC(=O)CN(c1ccc(C)cc1)S(=O)(=O)c1c(C)n[nH]c1C,52.3% (active)
8,Cc1[nH]n2c(=O)cc(C(C)(C)C)nc2c1-c1ccccc1,76.6% (active)
9,CC(=O)Nc1ccc(C(=O)CS(=O)(=O)c2ccc(C)cc2)cc1,-17.2%
10,CC(C)Cn1c(=O)c(C(=O)Nc2ccncc2)c(O)c2ccccc21,53.2% (active)
11,O=C(c1cc2nc(-c3ccco3)cc(C(F)(F)F)n2n1)N1CCN(c2ccccc2)CC1,-3%
12,Cc1nn(C)c(C)c1S(=O)(=O)N1CCCC(C(=O)NCC2COc3ccccc3O2)C1 (centres undefined),-4%
13,CCOC(=O)CC(=O)CSc1nc2sc(C)cc2c(=O)n1Cc1ccco1,-13.3%
14,CC(NC(=O)c1noc2c1CCCC2)c1ccccc1 (centres undefined),4.7%
15,COc1ccc(CNC(=O)C2CC(c3cccc(OC)c3)=NO2)cc1 (centres undefined),36%
16,COc1ccc(CC(=O)Nc2ccc(-c3noc(-c4cccc(OC)c4)n3)cc2)cc1,1%
17,Cc1ccc(C(=O)CSC2=C(C#N)C(c3ccco3)C3=C(CCCC3=O)N2)cc1 (centres undefined),76.5% (active)
18,Cc1onc(-c2ccccc2Cl)c1C(=O)NCc1nc(-c2ccccc2)no1,-4.2%
19,O=C(Oc1cc2oc(=O)c3c(c2cc1Cl)CCCC3)c1ccco1,-3.8%
20,COCCn1c(N)c(C(=O)NCc2cccs2)c2nc3ccccc3nc21,-11.2%
21,COc1cc(S(=O)(=O)N2CCCCC2)ccc1NC(=O)c1ccc(F)cc1,-7.1%
22,CN1CCCN(C(c2ccccc2)c2ccc(Cl)cc2)CC1 (centres undefined),12.4%
23,COc1ccccc1N1CCN(Cc2cc(Br)c(O)c3ncccc23)CC1,5.1%
24,O=c1[nH]c2ccccc2n1CCCOc1ccccc1,5%

row,SMILES,cytotoxicity
1,Cc1ccc(-n2cc(-c3ccccc3)[nH]c2=O)cc1F,-20.5%
2,CCc1ccccc1NC(=O)CCc1nc(-c2ccc(C)cc2)no1,-5.6%
3,C/C(=N\O)C1/C(=N/O)CC2C1C2(C)C (centres undefined),-4.3%
4,COc1cc(CO)cc(Br)c1OCC(=O)O,-22.6%
5,CCOc1ccccc1C1C2C(=O)N(c3ccccc3)C(=O)C2ON1c1ccccc1 (centres undefined),-2.8%
6,Cc1cc(C(=O)Nc2c(F)cc(F)cc2Br)no1,0.9%
7,CCCCCC/C(=N/O)c1ccccn1,51.4% (active)
8,NS(=O)(=O)c1ccc(NC(=O)CSC2CCCCC2)cc1,-4.6%
9,CCN(CC)S(=O)(=O)c1ccc(NC(=O)CSc2nnc(-c3ccc(F)cc3)o2)cc1,-7.7%
10,CCOc1ccc(-c2[nH]ncc2-c2ccc(OC)c(OC)c2)c(O)c1,53.7% (active)
11,CCn1c(SCC(=O)Nc2ccc3c(c2)OCO3)nc2c1c(=O)n(C)c(=O)n2C,-19.3%
12,COc1ccc(C2CC(=O)c3c([nH]c(C(=O)OC(C)C)c3C)C2)cc1OC (centres undefined),-7.1%
13,CCNc1nc(CC)nc2c1oc1ccccc12,-12.6%
14,CCOc1ccc(-c2nc(N)nc(C)c2-c2ccc(OC)c(OC)c2)c(O)c1,3.7%
15,Cc1ccc(Cl)cc1NC(=O)CC(O)(C(F)(F)F)C(F)(F)F,51.2% (active)
16,CN1C(=O)C2(c3ccccc31)N(C)CC(c1ccccn1)C21SC(=S)N(Cc2ccco2)C1=O (centres undefined),-9.5%
17,COc1ccc(Nc2nc(-c3sc(N)nc3C)cs2)cc1,46.6%
18,c1ccc(-n2nnnc2Oc2cccc3cccnc23)cc1,19.3%
19,CCCCS(=O)CC(COc1ccc(Cl)cc1)OC(=O)c1ccccc1 (centres undefined),-8.9%
20,Cc1nnc(Nc2ccc(C(=O)NCCO)cc2)c2ccccc12,8.6%
21,Cc1c(C(=O)O)sc2ncn(C)c(=O)c12,-7.5%
22,COc1ccc(C2CC(C(F)(F)F)n3nc(C(=O)Nc4ccc5c(c4)OCO5)cc3N2)cc1 (centres undefined),-7%
23,CCOC(=O)c1cnc2c(C(=O)OC)cccc2c1NCCN1CCOCC1,-10.4%
24,CC1(C)Cc2c(sc3c2c(=N)n(Cc2ccco2)c(=O)n3CC(=O)Nc2ccc(Cl)cc2)CO1,51.5% (active)

row,SMILES,cytotoxicity
1,CCOc1cc(NC(=O)c2ccco2)c(OCC)cc1NC(=O)c1cc(OC)c(OC)c(OC)c1,14.4%
2,N#Cc1c2c(c(=S)n(-c3ccccc3)c1N)CCCC2,1.6%
3,Cc1ccc(S(=O)(=O)NCc2ccncc2)cc1,3.6%
4,O=C(c1ccco1)N1CCN(C(=O)c2cnn3c2NC(c2cccs2)CC3C(F)(F)F)CC1 (centres undefined),-5%
5,COc1cccc(-c2nnc(NC(=O)c3ccc(S(=O)(=O)N4CCOCC4)cc3)o2)c1,13.7%
6,CCc1nc(SCC(=O)Nc2cc(C)on2)c2c(C)c(C)sc2n1,-1.6%
7,Cc1cccc(S(=O)(=O)C(C#N)c2nc3ccccc3nc2N2CCCC2)c1 (centres undefined),-7.1%
8,COc1cccc(N2CCN(CC(=O)c3c[nH]c4ccc(OC)cc34)CC2C)c1 (centres undefined),9.5%
9,COCCOC(=O)c1[nH]c2c(c1C)C(=O)CC(c1cc(OC)ccc1OC)C2 (centres undefined),16.4%
10,CCCC(c1nnnn1C(C)(C)CC)N(Cc1ccco1)Cc1cc2ccc(OC)cc2[nH]c1=O (centres undefined),72.9% (active)
11,Cc1cccc(S(=O)(=O)c2c(N)n(/N=C/c3cccnc3)c3nc4ccccc4nc23)c1,28.2%
12,O=C(CSc1nnc(C2CC2)n1Cc1ccccc1)c1ccc(S(=O)(=O)N2CCOCC2)cc1,-8.3%
13,O=C(Oc1ccc(Cl)c2cccnc12)N1CCOCC1,10.3%
14,Cc1cccc(OCc2nnc(SCC(=O)Nc3cc(C)on3)n2C)c1,-0.4%
15,CCOC(=O)CSc1nc(C)cc(=O)[nH]1,1.4%
16,CCCCc1ccc(NC(=O)OC)cc1,-16.3%
17,Cc1cnc(NC(=O)CCCSc2nc3ccccc3s2)s1,-1.8%
18,Cc1nc(NC(=O)C2CC2)sc1C(=O)N1CCCCC1,11.8%
19,Cc1ccc(-c2[nH]c(=O)n3ccncc23)s1,-9.9%
20,Cc1ccc(S(=O)(=O)CCc2nnc(NC(=O)c3cnccn3)s2)cc1,-8.2%
21,CC(C)(C)c1ccc(C(=O)CCCSC2=C(C#N)C(c3ccco3)C3=C(CCCC3=O)N2)cc1 (centres undefined),38.2%
22,Cc1nc(SCC(=O)N2CCN(c3ccccc3)CC2)c2oc3ccccc3c2n1,48.5%
23,CC1(C)CC(=O)C2=C(C1)N(c1cccc(O)c1)C1=C(C2)C(=O)CC(C)(C)C1,59.8% (active)
24,COc1ccc(C)cc1NC(=O)C1CCCN(S(=O)(=O)c2cnc[nH]2)C1 (centres undefined),11.5%

row,SMILES,cytotoxicity
1,CC1(C)Cc2c(C#N)c(SCC(=O)c3ccccc3)nc(N3CCOCC3)c2CO1,-5.6%
2,N#Cc1c(NC(=O)CCN2C(=O)c3ccccc3C2=O)oc(-c2ccccc2)c1-c1ccccc1,18.8%
3,COc1ccc(-c2nc(CS(=O)CC(=O)NCc3ccco3)c(C)o2)cc1OC (centres undefined),2.9%
4,CCCCCOC(=O)c1ccc(NC(=O)c2ccco2)cc1,65.9% (active)
5,COc1cccc(-c2nnc(NC(=O)c3ccc(S(=O)(=O)N(CC(C)C)CC(C)C)cc3)o2)c1,51.2% (active)
6,O=C(CC(O)(c1ccccc1)C(F)(F)C(F)F)c1cccs1 (centres undefined),2.3%
7,CSCSC1=C(C#N)C(c2ccc(Cl)cc2)C(C(C)=O)=C(C)N1 (centres undefined),-18.3%
8,N#CC1=C(N)S[C@H](C(=O)C23CC4CC(CC(C4)C2)C3)[C@H]1c1ccncc1,-14.7%
9,COc1cccc(CC(NC(C)=O)C(=O)NC2CCN(c3nc(C)cc(C)c3C#N)CC2)c1 (centres undefined),8.9%
10,Cc1ccc(-n2nnc3c(=O)n(Cc4ccccc4C)cnc32)cc1,0.5%
11,COc1cc(NC(=O)Nc2cccc(Cl)c2)c(OC)cc1NC(=O)CN1CCCCC1,83.1% (active)
12,Cc1nnc(SCc2ccccc2Cl)n1CC1CCCO1 (centres undefined),-11.9%
13,CCc1ccc2c(CN3CCc4ccccc43)cc(=O)oc2c1,-5.4%
14,CCCSc1nnc2n(C)c(=O)c3c4c(sc3n12)CCC4,4.3%
15,CCN(CC)CCNC(=O)Cn1nc(Cc2ccccc2)c2ccccc2c1=O,-4.7%
16,C=CCn1c(SCC(=O)N2CCOCC2)nc2sc3c(c2c1=O)CCCC3,-1.2%
17,Cc1c(NC(=O)c2ccc3c(c2)OCO3)cccc1-c1nc2ccccc2o1,-9.8%
18,CSc1nnc2n(-c3ccccc3)c(=O)c3c4c(sc3n12)CCC4,11.5%
19,OC(CCN1CCCC1)(c1ccccc1)C1CCCCC1 (centres undefined),8.5%
20,CCOC(=O)CC(=O)CSc1nc2c(c(C)c1C#N)CCC2,52.6% (active)
21,CCCSc1nc(C)cc(=O)[nH]1,1.4%
22,Cc1ccc(C2CC(=O)NC(SCc3ccccc3)=C2C#N)o1 (centres undefined),10.6%

# Source: PubChem BioAssay AID430 (Sanford-Burnham Center for Chemical Genomics, 2006)
